# According to the supplement of paper PMC6555819:
# What was measured:
# Assay in all cases: PBM binding z-score (relative to random genomic background probes); higher = stronger binding; sequences stand for … in GC…GCGATTGACAGCGTAGAATGAAGG
# [1] = tested on: PPARg:RXRa DBDmut IVT, anti-RXR (DBD mutation: RXRa K156A/R161A, NR concentration 270 nM, RXRa partner concentration 90 nM)
# Outline: (§1)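 Probes were double-stranded and carried 34-nt variable regions with direct-repeat seeds, single-nucleotide variants, half-site ablations and random human genomic background sequences, printed on custom Agilent 4×180K protein-binding microarrays. Arrays were incubated 1 h with ligand-free nuclear receptor dimers in PBS pH 7.4, 2% milk, 0.02% Triton X-100, 1 mM DTT, 0.2 mg/mL BSA and 0.4 mg/ml salmon testes DNA. Antibodies against each partner (one per run) detected binding, and scanned fluorescence was regression-normalized. Binding z-scores use the random background probes as reference.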
# [2] = tested on: PPARg:RXRa IVT, anti-PPARg (NR concentration 270 nM, RXRa partner concentration 90 nM)
# Outline: as §1
# [3] = tested on: PPARg DBDmut:RXRa IVT, anti-PPARg (DBD mutation: PPARg1 K132A/R137A, NR concentration 270 nM, RXRa partner concentration 90 nM)
# Outline: as §1
# [4] = tested on: PPARg DBDmut IVT, anti-PPARg (DBD mutation: PPARg1 K132A/R137A, NR concentration 270 nM)
# Outline: as §1
# [5] = tested on: PPARg homodimer (NR concentration 180 nM)
# Outline: as §1
# [6] = tested on: PXR:RXRa (NR concentration 270 nM, RXRa partner concentration 90 nM)
# Outline: as §1
# [7] = tested on: PXR homodimer (NR concentration 270 nM)
# Outline: as §1
# [8] = tested on: RARa:RXR (NR concentration 270 nM, RXRa partner concentration 90 nM)
# Outline: as §1
# [9] = tested on: RARa homodimer (NR concentration 270 nM)
# Outline: as §1
# [10] = tested on: RARb:RXRa (NR concentration 270 nM, RXRa partner concentration 90 nM)
# Outline: as §1
# [11] = tested on: RARb homodimer (NR concentration 270 nM)
# Outline: as §1
# [12] = tested on: RARg:RXRa (NR concentration 270 nM, RXRa partner concentration 90 nM)
# Outline: as §1
# [13] = tested on: RARg homodimer (NR concentration 270 nM)
# Outline: as §1
# [14] = tested on: RXRa DBDmut IVT, anti-RXR (DBD mutation: RXRa K156A/R161A, NR concentration 90 nM)
# Outline: as §1
# [15] = tested on: RXRa homodimer (NR concentration 180 nM)
# Outline: as §1
# [16] = tested on: THRa:RXRa (NR concentration 90 nM, RXRa partner concentration 90 nM)
# Outline: as §1
# [17] = tested on: THRa homodimer (NR concentration 90 nM)
# Outline: as §1
# [18] = tested on: VDR homodimer (NR concentration 270 nM)
# Outline: as §1
Sequence,PBM binding z-score [1],PBM binding z-score [2],PBM binding z-score [3],PBM binding z-score [4],PBM binding z-score [5],PBM binding z-score [6],PBM binding z-score [7],PBM binding z-score [8],PBM binding z-score [9],PBM binding z-score [10],PBM binding z-score [11],PBM binding z-score [12],PBM binding z-score [13],PBM binding z-score [14],PBM binding z-score [15],PBM binding z-score [16],PBM binding z-score [17],PBM binding z-score [18]
CCTACTGAGCCATCAGGTCATTGATATCAACGTT,1.16,1.31,0.489,-0.632,2.1,2.1,1.55,2.21,1.53,1.81,2.7,1.5,1.69,1.17,1.42,3.37,3.52,2.2
CAAACTAGGTCACAGATGTCAAAGTCCGTGCGTA,8.74,8.85,3.45,2.75,2.09,2.47,0.19,3.24,1.17,4.17,3.51,4.42,4.89,2.36,3.86,3.36,1.68,1.91
CGTCAGAGTTCAAGGTAACGTAACAGAAAGCAGC,0.546,0.936,-0.0239,0.226,2.34,4.5,2.86,3.31,0.785,4.36,3.02,4.6,5.3,4.91,4.35,2.74,1.04,4.53
TCATATAGGTAAATGCTAGGTGGAAGTCCGATCT,3.98,2.01,1.68,0.774,0.237,0.234,0.0145,0.241,0.904,0.253,-0.19,0.303,0.0562,1.28,0.571,0.0546,-0.18,0.0417
CCTTACGGGTCACTGACAGGTTATTGCATTTGGA,3.48,3.61,0.525,0.563,2.74,3.89,0.344,4.51,0.71,4.04,3.24,5.55,4.57,1.94,5.07,2.92,0.504,1.45
GCTGCTAGGTCAGCTGATGGTCAGCTAAAGCTCG,3.51,2.35,-1.32,-1.88,0.56,-0.015,-1.12,0.983,-1.22,3.57,2.88,3.97,4.38,0.423,0.813,1.83,-0.0581,-1.09
CCTTACGGGTCTCGAGGTTATAGCACGACGAGCG,-0.507,0.298,-0.399,-0.982,0.167,0.396,-0.353,0.806,-0.452,0.666,0.421,0.66,0.422,-0.815,1.27,1.05,-0.08,0.435
CCTCGGAGGACAGAAGGTCAGAGCAGTCCGCTTT,0.416,0.276,-1.6,-1.82,1.18,2.83,-0.373,2.41,0.42,3.25,3.7,3.53,3.41,0.444,2.16,2.67,-0.117,0.311
TCGAGTAGGTTACCAAGGGGGCATTCAGCTTTCT,3.32,4.07,4.92,5.1,1.17,2.98,0.477,2.6,-0.167,1.98,1.98,4.64,1.87,1.26,1.98,2.16,0.891,2.16
AGAACGAGGGCAATGAGTTGATAGCGCGGGTGGC,3.57,2.39,0.0277,-0.898,-0.335,1.62,4.62,-0.0907,-1.01,1.96,0.949,0.964,1.44,2.34,0.602,0.756,-0.205,3.3
GCTTGCAGATCAAGGTTAAGAAAGACTAAGCTAA,0.163,0.227,-0.556,-0.251,-0.687,0.18,-0.42,0.588,-0.293,0.686,-0.0263,0.321,0.141,-0.00088,0.55,1.16,-0.514,-0.323
ACTAGCAGGCCAAGGGGCACTCAAGATTAGTCCG,0.959,1.41,0.105,-0.646,-0.02,-0.175,-0.332,-0.0268,-0.844,1.09,0.873,0.423,0.766,-0.00995,0.366,0.0441,-0.582,0.169
CCTTACGGGTCACGAGGATATAGCACGACGAGCG,3.74,4.93,1.1,0.884,2.13,3.42,-0.093,4.41,1.37,4.59,3.37,5.53,5.26,0.944,6.1,3.16,0.656,0.89
CATACAGGGTCAGCTAGGCCAGAGCAGGGACGGC,0.983,2.45,0.782,0.361,1.29,2.04,0.078,2.84,0.253,4.15,3.07,4.3,4.47,1.32,4.21,3.18,0.613,0.954
GATACAGGCTCAAGGCCAGAGTACGCGTATTGAT,-0.731,-0.511,-0.646,-1.16,-1.02,-0.534,0.0448,-0.806,-0.764,-0.0838,-0.491,-0.284,0.128,-0.619,-0.27,-0.479,-0.602,-0.14
